Assay results published in PubChem BioAssay (NCATS).
Activity calls are given as the source filed them. Calls follow the shape of the dose curve; as a rule, active = well fitted activation curve with a large enough effect; inconclusive = small, poorly fitted or top-dose-only effect; inactive = flat fitted curve, though single readings scatter.

Test: Confirmation and Secondary Assay for Modulators of Hemoglobin Beta Chain Splicing at IVS2 705 locus (AID 930)
Conditions: HeLa EGFP-705 splicing reporter, GFP fluorescence, 48 h; series mostly up to 38.3 µM
Description: NIH Chemical Genomics Center [NCGC] NIH Molecular Libraries Screening Centers Network [MLSCN] MLSCN Grant: 1 X01 MH080684-01 PI Name: Dr. Ryszard Kole NCGC Assay Overview: Modulation of Alternative Splicing as Therapy Abnormal splicing is associated with a number of diseases, including cancer and genetic diseases such as cystic fibrosis, muscular dystrophy and beta-thalassemia. Alteration of disease associated splicing patterns provides a promising target for treatment. […] Mutations in the second intron of the b-globin gene at positions 654 or 705 are clinically relevant and cause mis-splicing which results in an out of frame gene product. […] EGFP-705 HeLa Cells as screen system. HeLa cell lines were stably transfected with a construct in which the EGFP (enhanced green fluorescent protein) cDNA was interrupted by the second intron of the beta-globin gene (IVS2-705). The ISV2 intron contains mutations which cause mis-splicing of EGFP and premature termination of EGFP which results in a nonfluorescent protein product. […] Expression of the transgene was driven by the CMV promoter. We concluded that a low molecular weight compound, which restored correct splicing of intron 2 would also generate functional EGFP protein, resulting in a fluorescent signal. Thus, the HeLa cells that express the EGFP-705 construct can be used for validation of splice site specificity of compounds identified in primary screening of the ISV2 654 construct.
NCGC Assay Protocol Summary: Confirmatory Screening. Freshly thawed HeLa EGFP-705 cells were seeded in 5 ul of optimem media (Invitrogen) containing 2 % fetal calf serum (Hyclone) and 1x penicillin/streptomycin (Invitrogen) at a concentration of 500 cells per well in 1536-well plates. Cells were incubated overnight at 37C in 5% CO2. The next day, cells were treated with DMSO, 500 nM antisense ISV2 654 PNA control oligo, or library compound and allowed to grow at 37C in 5% CO2 for 2 days. The PNA oligo blocked the mutation site in the intron and allowed proper (wild type) splicing to occur, resulting in full length EGFP expression and also allowed for optimization of the assay parameters. Plates were read in the Acumen Explorer (TTP Labtech) using 488 nm laser excitation and 500-520 nm emission PMT filter in a 1 x 8 uM capture mode. Fluorescnet objects ranging in size from 5 to 250 uM were measured and the total peak GFP intensity for each well was used for data analysis. Keywords: Thalassemia, beta-thalassemia, beta-globin, EGFP, ISV2 654, ISV2 705, SSO, PNA, antisense, splicing, MLSMR, MLSCN, NIH Roadmap, qHTS, NCGC

Row | Structure (SMILES) | outcome
1 | Nc1c2ccccc2nc2ccccc12 (tested in a mixture with another compound) | inactive
2 | COc1c(O)cc2oc3cc(O)c(CC=C(C)C)c(O)c3c(=O)c2c1CC=C(C)C | inactive
3 | COC(=O)CC1C2(C)CC34OC5(C)O[C@@]6(C7/C(=C(/OC)C(C)C)C(=O)OC(c8ccoc8)[C@@]7(C)C(OC(=O)C(C)C)C(OC)[C@]6(O5)[C@@]13C)C(OC)[C@]4(OC)C2OC(C)=O (stereo not given in full) | inactive
4 | Cc1occc(=O)c1O | inactive
5 | C[N+](C)(C)CC(O)CC(=O)O (stereo not given) | inactive
6 | c1cncc(-c2ccc3ncnc(N4CCNCC4)c3c2)c1 | inactive
7 | CC(=O)OC1CC[C@]2(C)C(CC(OC(C)=O)[C@@]3(C)C4=CC(=O)OC(c5ccoc5)[C@]4(C)CCC23)C1(C)C (stereo not given in full) | inactive
8 | c1cncc(-c2nccc(-n3ccnc3)n2)c1 | inactive
9 | CS(=O)(=O)Nc1cccc(-c2ccc3ncnc(NCc4cccnc4)c3c2)c1 | inactive
10 | CN(C)C(=O)c1ccc(-c2nc(NCc3cccnc3)c3ccccc3n2)cc1 | inactive
11 | COc1ccccc1CNc1ncncc1-c1ccccc1C | inactive
12 | Cc1noc(C)c1-c1ccc2ncnc(N(C)Cc3ccco3)c2c1 | inactive
13 | NC(Cc1c[nH]c2ccccc12)C(=O)O (stereo not given) | inactive
14 | CC(=O)NCCNc1nc(-c2ccccc2CN(C)C)nc2ccccc12 | inactive
15 | Nc1ncnc2c1ncn2C1OC(CO)C(O)C1O (stereo not given) | inactive
16 | CC1CC2C3CCC4=CC(=O)C=C[C@@]4(C)[C@]3(F)C(O)C[C@]2(C)[C@]1(O)C(=O)CO (stereo not given in full) | inactive
17 | Cc1ccccc1-c1nc(NCc2cccnc2)c2ccccc2n1 | inactive
18 | Cc1noc(C)c1-c1ccc2ncnc(NC3CC3)c2c1 | inactive
19 | O=C1C=C(O)c2ccccc2C1=O | inactive
20 | Cc1cccc(CNc2cc(-c3cccc(NS(C)(=O)=O)c3)ncn2)c1 | inactive

Row | Structure (SMILES) | outcome
21 | Cc1cccc(CNc2cc(-c3ccc(N(C)C)cc3)ncn2)c1 | inactive
22 | O=c1[nH]cnc2c1ncn2C1OC(CO)C(O)C1O (stereo not given) | inactive
23 | COc1cc(C)c2c(c1C=O)Oc1c(c(C)c(O)c3c1C(O)OC3=O)OC2=O (stereo not given) | inactive
24 | COc1ccc(CNc2ncncc2-c2ccc3c(c2)OCO3)c(OC)c1 | inactive
25 | C=C[C@](C)(O)CCC1C(=C)CC(OC(C)=O)C2C(C)(C)CCCC12C (stereo not given in full) | inactive
26 | Cc1ccccc1-c1cc(-n2ccnc2)ncn1 | inactive
27 | Cc1cccc(CNc2nc(-c3ccccc3CN(C)C)nc3ccccc23)c1 | inactive
28 | COc1ccc2c(c1)OCc1c-2oc2cc(OC)ccc12 | inactive
29 | CC(=O)Oc1cc(OC(C)=O)c2c(c1)OC(c1ccc(OC(C)=O)c(OC(C)=O)c1)C(OC(C)=O)C2 (stereo not given) | inactive
30 | CN(C)c1ccc(-c2nc(NCc3cccnc3)c3ccccc3n2)cc1 | inactive
31 | Cc1noc(C)c1-c1cncnc1NC1CC1 | inactive
32 | O=C(O)c1cc(O)c2c(c1)C(=O)c1cc(O)cc(O)c1C2=O | inactive
33 | CN(Cc1ccco1)c1ccnc(-c2ccoc2)n1 | inactive
34 | CC(CCC(=O)O)C1CCC2C3C(O)C[C@@H]4CC(O)CC[C@@]4(C)C3CC[C@@]12C (stereo not given in full) | inactive
35 | CN(C)c1ccc(-c2nc(N(C)C)c3ccccc3n2)cc1 | inactive
36 | COc1ccc2[nH]cc(CCNc3cc(-c4ccoc4)ncn3)c2c1 | inactive
37 | Cc1ccccc1-c1cncnc1N1CCNCC1 | inactive
38 | COc1ccccc1-c1cncnc1NCc1cccc(C)c1 | inactive
39 | CS(=O)(=O)Nc1cccc(-c2ccc3ncnc(Nc4ccc(F)cc4)c3c2)c1 | inactive
40 | c1ncc(-c2ccc3c(c2)OCO3)c(NCCc2cnc[nH]2)n1 | inactive
